According to the supplement of paper PMC11732987, “Enantioselective OTUD7B fragment discovery through chemoproteomics screening and high-throughput optimisation” (Communications Chemistry, 2025):

Key:
Experiment in all cases: log2 ratio of Biotin-Ahx-Ub-VS probe labelling (fragment/DMSO); higher = less target engagement (more negative = stronger competition), active = hit call of the paper (q ≤ 0.05, log2 ratio ≤ -1)
Settings in all cases: compound concentration: 200 uM; treatment time: 3 h
USP19 = target: T1, USP19 (UniProt O94966)
T1 sequence (whole entry): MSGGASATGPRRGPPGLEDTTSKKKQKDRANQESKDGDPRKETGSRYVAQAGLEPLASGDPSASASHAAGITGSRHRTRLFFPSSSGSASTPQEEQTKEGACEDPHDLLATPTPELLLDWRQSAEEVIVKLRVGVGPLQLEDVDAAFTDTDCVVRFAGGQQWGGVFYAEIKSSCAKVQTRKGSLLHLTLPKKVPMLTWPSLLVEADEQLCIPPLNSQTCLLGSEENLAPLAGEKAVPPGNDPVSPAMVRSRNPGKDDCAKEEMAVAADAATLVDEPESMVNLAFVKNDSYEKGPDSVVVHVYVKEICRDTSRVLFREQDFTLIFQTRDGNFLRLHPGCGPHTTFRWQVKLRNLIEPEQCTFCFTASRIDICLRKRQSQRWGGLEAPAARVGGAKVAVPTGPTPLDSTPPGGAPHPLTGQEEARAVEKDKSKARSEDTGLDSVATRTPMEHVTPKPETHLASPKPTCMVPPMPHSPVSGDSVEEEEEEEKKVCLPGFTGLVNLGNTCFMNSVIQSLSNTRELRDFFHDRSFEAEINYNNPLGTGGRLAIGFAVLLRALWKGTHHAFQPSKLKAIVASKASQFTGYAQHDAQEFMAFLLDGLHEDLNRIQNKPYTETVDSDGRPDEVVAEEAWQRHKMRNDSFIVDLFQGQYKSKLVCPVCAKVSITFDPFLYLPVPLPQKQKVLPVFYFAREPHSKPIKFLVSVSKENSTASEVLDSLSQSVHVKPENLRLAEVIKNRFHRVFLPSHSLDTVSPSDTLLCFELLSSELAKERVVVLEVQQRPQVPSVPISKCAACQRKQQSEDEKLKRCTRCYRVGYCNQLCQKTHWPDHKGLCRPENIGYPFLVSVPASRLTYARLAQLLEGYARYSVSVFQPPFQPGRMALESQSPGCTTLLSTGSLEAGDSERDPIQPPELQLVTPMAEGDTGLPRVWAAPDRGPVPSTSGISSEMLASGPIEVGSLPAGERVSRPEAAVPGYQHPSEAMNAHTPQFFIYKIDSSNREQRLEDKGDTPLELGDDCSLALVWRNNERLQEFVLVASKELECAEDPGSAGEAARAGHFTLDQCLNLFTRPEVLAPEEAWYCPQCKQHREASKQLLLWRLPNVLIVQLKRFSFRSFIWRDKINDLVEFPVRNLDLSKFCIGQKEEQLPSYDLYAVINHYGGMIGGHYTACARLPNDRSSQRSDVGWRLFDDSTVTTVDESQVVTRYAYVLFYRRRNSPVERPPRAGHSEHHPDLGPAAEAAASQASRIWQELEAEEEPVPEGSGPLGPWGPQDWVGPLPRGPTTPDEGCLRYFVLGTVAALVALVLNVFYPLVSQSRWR
In short: (§1)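 Average log2 ratios of fragment over vehicle were obtained by unpaired t-test from global-median-normalised Spectronaut label-free quantities. Proteins with ≥2 unique peptides were included. HEK293T lysate (495 µg per sample) was treated in triplicate with fragment at 200 µM or vehicle for 3 h, then with Biotin-Ahx-Ub-VS at 0.5 µM final for 1 h, and labelled DUBs were NeutrAvidin-enriched and run by diaPASEF LC-MS/MS.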

USP22 = target: T2, USP22 (UniProt Q9UPT9)
T2 sequence (whole entry): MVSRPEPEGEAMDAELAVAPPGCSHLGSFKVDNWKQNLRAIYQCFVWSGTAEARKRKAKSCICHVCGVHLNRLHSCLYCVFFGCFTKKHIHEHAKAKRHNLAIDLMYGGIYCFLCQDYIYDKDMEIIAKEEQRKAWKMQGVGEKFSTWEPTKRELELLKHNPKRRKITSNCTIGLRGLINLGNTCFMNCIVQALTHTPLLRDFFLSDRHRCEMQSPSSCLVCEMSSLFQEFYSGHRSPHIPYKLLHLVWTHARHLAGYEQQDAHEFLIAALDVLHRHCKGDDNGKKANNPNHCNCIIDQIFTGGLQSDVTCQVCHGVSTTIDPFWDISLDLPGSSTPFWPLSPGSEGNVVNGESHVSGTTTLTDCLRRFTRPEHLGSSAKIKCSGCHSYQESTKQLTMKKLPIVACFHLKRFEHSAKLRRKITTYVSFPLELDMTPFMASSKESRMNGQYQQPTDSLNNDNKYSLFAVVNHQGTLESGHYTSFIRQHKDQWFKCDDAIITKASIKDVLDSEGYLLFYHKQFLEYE
In short: as §1

USP24 = USP24 (UniProt Q9UPU5)
USP24, sequence (Q9UPU5 whole entry): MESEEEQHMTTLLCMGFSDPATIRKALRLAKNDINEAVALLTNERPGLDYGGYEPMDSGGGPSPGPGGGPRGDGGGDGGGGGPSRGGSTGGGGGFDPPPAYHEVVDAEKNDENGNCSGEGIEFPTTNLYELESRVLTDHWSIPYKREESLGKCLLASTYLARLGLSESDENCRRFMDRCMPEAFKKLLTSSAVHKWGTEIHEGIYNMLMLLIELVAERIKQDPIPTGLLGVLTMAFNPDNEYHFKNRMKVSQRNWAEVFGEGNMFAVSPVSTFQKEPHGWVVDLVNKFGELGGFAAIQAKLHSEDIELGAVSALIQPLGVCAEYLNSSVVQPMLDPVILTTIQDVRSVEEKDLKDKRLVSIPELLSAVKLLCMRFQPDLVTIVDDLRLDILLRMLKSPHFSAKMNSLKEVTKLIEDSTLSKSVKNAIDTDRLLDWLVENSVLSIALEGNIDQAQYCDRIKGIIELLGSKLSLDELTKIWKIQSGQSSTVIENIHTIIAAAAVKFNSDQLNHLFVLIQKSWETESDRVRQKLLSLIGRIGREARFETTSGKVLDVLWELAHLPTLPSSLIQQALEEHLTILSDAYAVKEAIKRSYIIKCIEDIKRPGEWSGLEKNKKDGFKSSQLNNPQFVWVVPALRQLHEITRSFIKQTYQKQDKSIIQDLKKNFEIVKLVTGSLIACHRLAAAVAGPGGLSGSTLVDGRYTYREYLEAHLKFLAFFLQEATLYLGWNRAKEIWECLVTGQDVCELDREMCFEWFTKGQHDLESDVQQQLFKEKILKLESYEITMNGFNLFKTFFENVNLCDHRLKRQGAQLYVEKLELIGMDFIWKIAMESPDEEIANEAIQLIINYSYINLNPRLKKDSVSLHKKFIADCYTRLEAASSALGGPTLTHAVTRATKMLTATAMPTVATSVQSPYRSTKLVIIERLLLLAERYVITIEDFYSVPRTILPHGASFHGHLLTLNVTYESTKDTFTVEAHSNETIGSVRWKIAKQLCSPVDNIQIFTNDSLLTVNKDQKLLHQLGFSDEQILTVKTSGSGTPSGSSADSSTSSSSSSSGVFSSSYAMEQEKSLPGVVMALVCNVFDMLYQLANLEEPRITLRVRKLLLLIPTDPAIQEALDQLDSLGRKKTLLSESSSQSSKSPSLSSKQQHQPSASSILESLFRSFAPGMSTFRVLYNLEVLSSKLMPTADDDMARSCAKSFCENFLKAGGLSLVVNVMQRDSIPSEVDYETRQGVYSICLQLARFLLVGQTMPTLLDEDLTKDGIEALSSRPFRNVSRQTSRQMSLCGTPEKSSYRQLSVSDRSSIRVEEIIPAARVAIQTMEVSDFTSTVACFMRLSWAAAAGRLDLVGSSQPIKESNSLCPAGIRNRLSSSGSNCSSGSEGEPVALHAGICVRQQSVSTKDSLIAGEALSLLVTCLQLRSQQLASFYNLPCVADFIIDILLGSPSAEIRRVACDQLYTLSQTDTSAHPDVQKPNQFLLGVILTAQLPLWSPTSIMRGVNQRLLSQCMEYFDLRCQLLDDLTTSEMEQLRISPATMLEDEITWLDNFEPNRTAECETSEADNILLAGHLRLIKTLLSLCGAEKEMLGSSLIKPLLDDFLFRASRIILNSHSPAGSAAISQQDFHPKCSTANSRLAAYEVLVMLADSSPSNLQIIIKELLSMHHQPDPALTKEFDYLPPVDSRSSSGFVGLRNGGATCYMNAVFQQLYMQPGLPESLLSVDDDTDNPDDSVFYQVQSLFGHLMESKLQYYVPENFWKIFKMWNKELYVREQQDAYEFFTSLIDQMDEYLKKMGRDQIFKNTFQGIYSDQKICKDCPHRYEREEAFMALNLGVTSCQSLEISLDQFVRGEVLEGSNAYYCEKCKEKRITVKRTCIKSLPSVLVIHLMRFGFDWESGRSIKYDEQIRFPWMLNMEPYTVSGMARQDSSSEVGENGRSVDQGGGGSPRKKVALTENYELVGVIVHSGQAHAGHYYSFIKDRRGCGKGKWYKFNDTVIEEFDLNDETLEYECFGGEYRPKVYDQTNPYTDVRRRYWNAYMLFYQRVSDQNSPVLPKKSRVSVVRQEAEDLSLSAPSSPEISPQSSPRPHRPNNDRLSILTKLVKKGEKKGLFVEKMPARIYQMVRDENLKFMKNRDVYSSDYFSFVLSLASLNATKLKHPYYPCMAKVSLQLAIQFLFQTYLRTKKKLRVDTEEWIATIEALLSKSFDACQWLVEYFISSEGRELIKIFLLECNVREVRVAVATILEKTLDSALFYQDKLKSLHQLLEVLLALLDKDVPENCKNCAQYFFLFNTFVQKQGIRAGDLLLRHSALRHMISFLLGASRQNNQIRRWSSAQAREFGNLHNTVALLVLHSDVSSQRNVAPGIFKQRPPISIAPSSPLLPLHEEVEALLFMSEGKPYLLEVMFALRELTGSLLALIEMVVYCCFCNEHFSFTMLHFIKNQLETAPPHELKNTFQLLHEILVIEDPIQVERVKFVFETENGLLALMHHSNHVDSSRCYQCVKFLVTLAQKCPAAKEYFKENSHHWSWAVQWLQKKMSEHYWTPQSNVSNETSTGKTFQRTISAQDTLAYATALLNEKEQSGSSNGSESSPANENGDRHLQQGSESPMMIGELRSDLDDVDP
In short: as §1

USP25 = target: T3, USP25 (UniProt Q9UHP3)
T3 sequence (whole entry): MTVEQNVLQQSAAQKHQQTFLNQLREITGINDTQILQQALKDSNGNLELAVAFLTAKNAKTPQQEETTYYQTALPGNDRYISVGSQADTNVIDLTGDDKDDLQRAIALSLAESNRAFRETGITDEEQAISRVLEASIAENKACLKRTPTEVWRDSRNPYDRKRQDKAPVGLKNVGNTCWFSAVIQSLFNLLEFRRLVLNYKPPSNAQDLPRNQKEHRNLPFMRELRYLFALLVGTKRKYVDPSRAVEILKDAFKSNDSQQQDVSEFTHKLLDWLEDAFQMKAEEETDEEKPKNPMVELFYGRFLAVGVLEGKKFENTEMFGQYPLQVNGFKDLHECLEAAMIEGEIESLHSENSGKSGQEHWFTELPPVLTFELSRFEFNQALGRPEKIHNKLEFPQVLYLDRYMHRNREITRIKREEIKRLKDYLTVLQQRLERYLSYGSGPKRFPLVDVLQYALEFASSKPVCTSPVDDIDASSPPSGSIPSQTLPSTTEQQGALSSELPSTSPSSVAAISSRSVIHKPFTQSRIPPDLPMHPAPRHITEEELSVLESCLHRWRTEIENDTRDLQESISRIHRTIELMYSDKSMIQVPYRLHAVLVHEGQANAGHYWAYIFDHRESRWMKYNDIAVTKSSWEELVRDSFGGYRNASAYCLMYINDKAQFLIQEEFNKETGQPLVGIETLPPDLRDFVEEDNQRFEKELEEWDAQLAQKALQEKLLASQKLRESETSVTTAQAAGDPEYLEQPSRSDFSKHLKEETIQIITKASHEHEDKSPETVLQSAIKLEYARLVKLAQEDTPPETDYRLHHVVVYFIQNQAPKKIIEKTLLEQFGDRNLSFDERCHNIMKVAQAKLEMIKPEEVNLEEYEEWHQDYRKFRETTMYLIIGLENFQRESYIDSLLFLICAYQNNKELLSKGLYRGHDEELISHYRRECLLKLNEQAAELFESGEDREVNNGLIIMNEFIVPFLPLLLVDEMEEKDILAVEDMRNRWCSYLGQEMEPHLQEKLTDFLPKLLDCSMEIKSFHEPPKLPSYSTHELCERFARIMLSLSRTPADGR
In short: as §1

USP28 = target: T4, USP28 (UniProt Q96RU2)
T4 sequence (whole entry): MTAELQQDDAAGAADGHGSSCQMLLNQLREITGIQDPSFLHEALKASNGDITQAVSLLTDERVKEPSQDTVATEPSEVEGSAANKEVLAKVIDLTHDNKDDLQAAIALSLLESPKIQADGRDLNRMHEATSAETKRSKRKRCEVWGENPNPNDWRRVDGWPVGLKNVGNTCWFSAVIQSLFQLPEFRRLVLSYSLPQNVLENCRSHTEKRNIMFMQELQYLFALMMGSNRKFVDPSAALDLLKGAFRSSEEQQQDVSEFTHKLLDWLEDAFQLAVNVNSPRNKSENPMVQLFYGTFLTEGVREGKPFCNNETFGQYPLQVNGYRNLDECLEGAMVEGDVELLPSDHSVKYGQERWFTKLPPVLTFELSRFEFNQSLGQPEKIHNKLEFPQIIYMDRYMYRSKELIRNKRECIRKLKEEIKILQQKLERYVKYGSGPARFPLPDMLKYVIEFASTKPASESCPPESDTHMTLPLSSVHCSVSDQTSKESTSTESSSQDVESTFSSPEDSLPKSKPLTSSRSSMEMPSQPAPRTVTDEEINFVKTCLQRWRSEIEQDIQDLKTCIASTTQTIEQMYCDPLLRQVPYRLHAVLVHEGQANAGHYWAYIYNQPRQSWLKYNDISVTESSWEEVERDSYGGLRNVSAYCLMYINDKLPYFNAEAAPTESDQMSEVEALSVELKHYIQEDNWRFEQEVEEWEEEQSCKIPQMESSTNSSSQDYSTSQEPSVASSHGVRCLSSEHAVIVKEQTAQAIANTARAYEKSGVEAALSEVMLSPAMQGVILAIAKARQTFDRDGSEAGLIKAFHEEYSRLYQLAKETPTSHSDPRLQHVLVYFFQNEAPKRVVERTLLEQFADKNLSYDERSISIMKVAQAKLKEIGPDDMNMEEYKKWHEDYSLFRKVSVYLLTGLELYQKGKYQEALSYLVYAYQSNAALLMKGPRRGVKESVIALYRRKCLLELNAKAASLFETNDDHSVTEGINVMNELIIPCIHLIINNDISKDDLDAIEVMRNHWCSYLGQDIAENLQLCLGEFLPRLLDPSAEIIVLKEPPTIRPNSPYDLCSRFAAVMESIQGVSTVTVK
In short: as §1

Measured: log2 ratio of Biotin-Ahx-Ub-VS probe labelling

Cc1ccn2cc(CNC(=O)CCl)nc2c1.Cl
inactive: USP19 -0.148 | USP22 -0.112 | USP24 -0.106 | USP25 -0.398 | USP28 -0.272
